A selection: hits, their analogues and other compounds. The true share with any hit is near 18%.
IL-1B inflam inh: qHTS for Inhibitors of Inflammasome Signaling: IL-1-beta AlphaLISA Primary Screen; THP-1 LPS/ATP IL-1B secretion, AlphaLISA, 16 h; hits give low values; activity change, % at 57.5 µM; 360,000 tested, 4.7% active; in the data active means activity change below about -50%; inconclusive means mostly about -30% to -49%
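Secreted IL-1B measured by AlphaLISA bead assay after 16 h compound exposure of THP-1 cells; compounds (final up to 57.5 uM) added 1 h before LPS (250 ng/mL) and ATP (1.25 mM) stimulation; lower signal means less secretion.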
TDP1 block: qHTS Assay for Inhibitors of Tyrosyl-DNA Phosphodiesterase (TDP1) | Tyrosyl-DNA phosphodiesterase 1 (Homo sapiens), Q9NUW8 | recombinant TDP1, AlphaScreen DNA substrate cleavage | Potency, µM (titrated, usually from 130 µM), inactives show at the highest dose activity change, negative = inhibition, actives largely listed as inhibitors | 350,000 tested, 0.28% active | AID 485290, 2010; further: potency means the concentration at half of the fitted maximal effect; nearly all actives have a fitted effect of over 40% in size
Target sequence (Q9NUW8 whole entry, looked up): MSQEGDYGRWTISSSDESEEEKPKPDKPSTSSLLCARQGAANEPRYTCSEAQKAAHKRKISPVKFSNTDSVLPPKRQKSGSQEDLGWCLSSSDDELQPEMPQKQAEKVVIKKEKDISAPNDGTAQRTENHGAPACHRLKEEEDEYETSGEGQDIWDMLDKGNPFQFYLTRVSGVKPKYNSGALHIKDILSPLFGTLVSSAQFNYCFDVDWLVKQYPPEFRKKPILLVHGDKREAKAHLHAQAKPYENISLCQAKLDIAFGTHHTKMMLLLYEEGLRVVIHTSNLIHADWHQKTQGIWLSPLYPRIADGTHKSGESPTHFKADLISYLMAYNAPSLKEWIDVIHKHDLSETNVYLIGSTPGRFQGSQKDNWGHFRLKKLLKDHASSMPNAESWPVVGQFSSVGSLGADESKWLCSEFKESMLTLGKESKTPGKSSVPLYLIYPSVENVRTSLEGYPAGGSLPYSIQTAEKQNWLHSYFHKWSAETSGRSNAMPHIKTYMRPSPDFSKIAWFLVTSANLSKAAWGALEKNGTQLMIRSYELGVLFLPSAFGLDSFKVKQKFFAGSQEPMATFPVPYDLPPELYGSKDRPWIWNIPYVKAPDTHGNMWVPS
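AlphaScreen read-out: signal falls as enzyme removes the 3' tyrosine-FITC from a 5'-biotinylated DNA oligo (15 nM, 5 min, RT). Enzyme was E. coli-made recombinant Tdp1 at 1 nM, exposed to compound for 15 min beforehand; beads 10 ug/ml, 10 min.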
CtBP-E1A inh: qHTS Assay for Inhibitors of the CtBP/E1A Interaction; AID 651724, 2012; CtBP / adenovirus E1A interaction (AlphaScreen); AlphaScreen GST-E1A/His-CtBP binding, 1536-well; hits give low values; 340,000 tested, 0.49% active; activity change, % (test concentration not listed); in the data active means activity change below about -65%; inconclusive means mostly about -30% to -63%
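AlphaScreen with 125 nM GST-E1A and 125 nM His-CtBP (5X stocks) in Tris pH 8.0, 300 mM NaCl, BSA, Tween 20, TCEP. Compounds preincubated 2 h at 37 deg C, then glutathione donor/nickel acceptor beads added for 1 h at 37 deg C in dark.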
Six1-Eya2 inh: qHTS Assay for Inhibitors of the Six1/Eya2 Interaction. activity change, % (no concentration beside the values). AlphaScreen GST-Six1/His-Eya2 binding, biochemical; hits give low values. 360,000 tested, 0.56% active. Homeobox protein SIX1 (Homo sapiens) + Protein phosphatase EYA2 (Homo sapiens), …; in the data active means activity change below about -65%; inconclusive means mostly about -30% to -63%
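Homogeneous AlphaScreen proximity assay pairing GST-Six1 with His-tagged Eya2 (added as 5X mix: 250 nM and 500 nM) in 50 mM Tris pH 8.0, 300 mM NaCl, 1 mM TCEP. Glutathione donor and nickel acceptor beads; 1 h, 37 °C, dark.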
DT40 TDP1 no CPT: qHTS for Inhibitors of human tyrosyl-DNA phosphodiesterase 1 (TDP1): qHTS in cells in absence of CPT. 420,000 tested, 15% active. AID 686978, 2013. Potency, µM (highest dose often 46.2 µM), for inactives: at the top dose activity change, negative = growth inhibition, actives largely listed as inhibitors. DT40 Tdp1-/- hTDP1 cells, no CPT, ATP luminescence, 48 h; further: potency means the concentration at half of the fitted maximal effect; nearly all actives have a fitted effect of over 55% in size
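Camptothecin absent (DMSO only). Human TDP1-complemented DT40 knockout cells, 400 cells/well, 37 °C for minimum 48 hr; ATP measured via CellTiter-Glo, 30 min dark incubation, luminescence.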
TDP1 cell CPT: qHTS for Inhibitors of human tyrosyl-DNA phosphodiesterase 1 (TDP1): qHTS in cells in presence of CPT. chicken DT40 Tdp1-/-;hTDP1 cells + 20 nM CPT, ATP luminescence, 48 h. Potency, µM (titrated, usually from 46.2 µM), for the others: at the top dose activity change, negative = growth inhibition, actives largely listed as inhibitors. 420,000 tested, 12% active. AID 686979, 2013; further: potency means the concentration at half of the fitted maximal effect; nearly all actives have a fitted effect of over 55% in size
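Cell growth measured by CellTiter-Glo luminescence after a minimum 48 h, 37 C compound exposure with 20 nM CPT in Tdp1-knockout DT40 cells stably expressing hTDP1, seeded 400/well; qHTS titration format.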
Numbers without * were called inactive; ? = inconclusive; · = no result given; ! = not confirmed by another sample; [ ] = dose if it differs, or a comment. Unless noted, the call rests on the fitted dose curve; in most records, active means well fitted curve in the direction sought with a large enough effect; inconclusive means small, poorly fitted or top-dose-only effect, or another doubt; inactive means no such curve, though single readings can be large; an effect the other way counts as inactive or inconclusive. On the % scale 0 is the no-effect control and ±100 the full control effect.

SMILES | IL-1B inflam inh | TDP1 block | CtBP-E1A inh | Six1-Eya2 inh | DT40 TDP1 no CPT | TDP1 cell CPT
O=[N+]([O-])/C=C/c1c(Cl)cccc1Cl | -99* | · | -2 | -7 | 1.3µM* | 0.46µM*
COc1cccc(-c2nn(CCC#N)cc2C(=O)Nc2ccccc2Cl)c1 | 31 | · | · | 1 | ? | ?
CCCN1CCC[C@@H](c2cccc(C#N)c2)C1 | · | 10%[56.1 µM] | · | · | · | ·
CN(C)C(=O)Oc1ccc(Cl)c2cccnc12 | 8 | 2% | 6 | -1 | -18% | 6%
CN(C)[C@@H]1C(=O)C(C(N)=O)=C(O)[C@@]2(O)C(=O)C3=C(O)c4c(O)cccc4[C@@](C)(O)[C@H]3[C@H](O)[C@@H]12 | 4 | · | -67*! | ? | 5.8µM*! | 7.3µM*!
CCCCn1c(N)c(C(=O)NCc2cccs2)c2nc3ccccc3nc21 | -58* | -5% | 4 | 9 | ? | -18%
CC(C)[C@@]1(NC(=O)[C@@H]2C[C@H]3c4cccc5[nH]cc(c45)C[C@@H]3N(C)C2)O[C@]2(O)[C@H]3CCCN3C(=O)CN2C1=O | · | 11%[21 µM] | · | · | · | ·
Cn1cc(C(=O)NCc2ccccc2)c2ccccc21 | -25 | 0% | 1 | 4 | -7% | ?
O=NN(c1ccccc1)c1ccccc1 | · | 9% | · | · | · | ·
CC[C@@]1(C(=O)OC)N[C@H](CN(C)C(=O)Nc2ccc(C(F)(F)F)cc2)[C@@H]2C(=O)N(Cc3ccccc3)C(=O)[C@@H]21 | -19 | 0% | -4 | 2 | ? | ?
CCC(=O)N1CC(=O)Nc2ccc(F)cc2C1c1ccc(F)cc1 (centres undefined) | 13 | · | 16 | 8 | -1% | -2%
COC(=O)c1ccc(N=C(c2ccccc2)c2c(O)n(C)c(=O)n(C)c2=O)cc1 | -7 | · | -17 | -4 | 23µM* | ?
CCOc1cc2c(cc1OCC)-n1cccc1C(c1ccc(C)cc1C)NC2 (centres undefined) | -90* | · | -20 | -27 | ? | ?
Cc1ccccc1OCCN=Cc1c(O)n(C)c(=O)n(C)c1=O | 26 | 2% | 2 | -2 | 21µM* | ?
CCOC(=O)c1cccc(C2=C(CNC(=O)c3cccnc3)[C@H]3CC[C@@H](C2)N3Cc2ccccc2)c1 | ? | · | 0 | -2 | 21µM* | ?
COc1ccc(N2C(=O)/C(=C/c3cccs3)C(=O)NC2=S)cc1 | 3 | -5% | -6 | -2 | 3.7µM* | 5.2µM*
CCN(CC)CCNC(=O)c1c(O)c2ccccc2n(Cc2ccccc2)c1=O | -6 | 3% | -7 | -1 | 16µM* | 18µM*
COC(=O)C1=C(c2cccc(C#N)c2)C[C@@H]2CC[C@H]1N2C(=O)N1CCC(O)CC1 | 19 | -1% | 4 | 11 | -7% | 5%
CCC1CN2CCc3cc(OC)c(OC)cc3C2CC1CC1NCCc2cc(OC)c(OC)cc21 (centres undefined) | · | -7%[56.1 µM] | · | · | 0.15µM* | 0.21µM*
CC(C)OC(=O)c1c(N)n(CC2CCCO2)c2nc3ccccc3nc12 (centres undefined) | -17 | 3% | 2 | 0 | ? | ?
OC1/C(=C/c2ccc(Cl)cc2Cl)N2CCC1CC2 (centres undefined) | -5 | 5% | -7 | -16 | -12% | -4%
CC[C@]1(C2=NCCN2)Cc2ccccc2O1 | · | 2% | · | · | -20% | 5%
COc1cc(O)cc2c1C(=O)OC(C)CCCC(=O)CCC/C=C\2 (centres undefined) | -17 | 9% | 0 | -7 | ? | 0%
Cc1cc(C)cc(-n2c(=O)[nH]c3ccccc3c2=O)c1 | · | 6% | · | · | ? | 18µM*
CC(C)CN(C(=O)CN1CC=C(c2ccccc2)CC1)c1c(N)n(CC(C)C)c(=O)[nH]c1=O | -6 | 0% | -2 | 5 | 18µM* | ?
SMILES | IL-1B inflam inh | TDP1 block | CtBP-E1A inh | Six1-Eya2 inh | DT40 TDP1 no CPT | TDP1 cell CPT
ClCCN1CCSCC1 | -14 | · | -12 | 8 | ? | ?
CCC(CC)NCc1c[nH]c2ccccc12 | 4 | -12% | 3 | -1 | 3.7µM* | 4.1µM*
COc1ccc2c3c([nH]c2c1)C(C)=NCC3 | -84* | 9% | -21 | ? | 18µM*! | ?
OC(c1ccccc1)(c1ccc(Cl)cc1)C1CN2CCC1CC2 (centres undefined) | -70* | 6% | 0 | 9 | 18µM* | 16µM*
C=C1[C@@H](C)[C@H]2[C@H](Cc3ccccc3)NC(=O)[C@]23[C@H](OC(C)=O)/C=C/[C@](C)(O)C(=O)[C@@H](C)C/C=C/[C@H]3[C@@H]1O | · | 6% | · | · | 0.14µM* | 0.18µM*
COc1ccc2nc(NC(=O)CCc3nc(C4=CCN(C)CC4)no3)sc2c1 | -21 | 11% | -1 | -5 | -26% | -24%
O=C(CN1CCN(c2ccccc2)CC1)Nc1ccccc1C(=O)NCCc1ccccc1 | -24 | · | -11 | -2 | ? | ?
Brc1ccc2c(c1)CN(CC1CCCCC1)Cc1cnnn1-2 | -19 | · | 4 | 3 | ? | ?
CCCCCCC(=O)c1c(O)n(-c2ccc(OC)cc2)c(=O)[nH]c1=O (tested in a mixture with another compound) | 20 | 5% | · | 3 | 26µM* | -29%
O=C(O)COc1cc(Cl)c(Cl)cc1Cl | · | 4% | · | · | -2% | -22%
CCCCCn1c(N)c(C(=O)NCCN2CCOCC2)c2nc3ccccc3nc21 | -58* | 6% | 18 | 16 | 13µM* | ?
COc1ccc(-n2c(/C=C/c3ccc4c(c3)OCO4)nc3ccccc3c2=O)cc1 | -8 | -8% | 6 | 13 | 15µM* | 26µM*
C=C[C@H]1CN2CC[C@H]1C[C@H]2c1[nH]c2ccccc2c1CCO | · | -9%[56.1 µM] | · | · | -26% | 14%
COC(=O)C1=C(c2ccc(S(C)(=O)=O)cc2)C[C@@H]2CC[C@H]1N2C(=O)N1CCC(O)CC1 | 6 | · | · | -3 | -11% | -1%
O=C1CN=C(c2ccc(F)cc2)c2oc3ccccc3c2N1 | 3 | 2% | 0 | 18 | -4% | -9%
CCCN(CCC)CCc1c[nH]c2ccccc12 | · | · | · | · | ? | 19µM*
